Composite z-score and z-score data for four compounds are collected here from PubChem BioAssay.

Experiment [1] deals with Wnt5a (protein binding on small-molecule microarray). As to the kind of experiment: small molecules binding Wnt5a protein – biophysical, small-molecule microarray, 635/667 nm fluorescence, primary screen (AID 1142).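 Note: fluorescence read at 667 nm with signal to noise per printed feature.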 The following applies: 635 nm fluorescence, higher = more signal.
Experiment [2] in a line: ATP-based viability of Huh7 replicon cells – cell-based, CellTiter-Glo luminescence, basal, 48 h, cytotoxicity control for HCV replication inhibitor project, primary screen (AID 1143).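 Note: Huh7 hepatoma cells carrying a hepatitis C replication reporter with no stimulus; test concentration not given here.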 The settings on record: higher = more signal, called active from +8 up or from −8 down.
Experiment [3] in a line: basal CRE-LacZ reporter activity in PC12 – cell-based, unstimulated, primary screen (AID 1145). The following applies: no forskolin, luminescence, 4.5 h, higher = more signal, called active from +8 up or from −8 down.
Experiment [4] in a line: forskolin-driven CRE-LacZ activity in PC12 – cell-based, CRE-LacZ reporter, forskolin-stimulated, primary screen (AID 1146).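 Note: PC12 cells with 6xCRE LacZ reporter stimulated by forskolin 10 µM; beta-galactosidase reporter signal reflecting CREB driven transcription.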 The following applies: luminescence, 4.5 h, higher = more signal, called active from +8 up or from −8 down.
Experiment [5] concerns the target Streptavidin (Streptomyces avidinii) (UniProt P22629). As to the kind of experiment: compounds binding control protein streptavidin – biophysical, small-molecule microarray, 635/667 nm fluorescence, artefact control for SMM compound annotation, primary screen (AID 1147).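 Note: signal reflects streptavidin binding to arrayed compounds as a control protein.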 The settings on record: higher = more signal.
Experiment [6] in a line: probe aInhba binding on compound microarray – biochemical, small-molecule microarray, 635/667 nm fluorescence, primary screen (AID 1148).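 Note: score merges 667nm spot fluorescence with signal-to-noise for antibody binding to printed compounds.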 The settings on record: higher = more signal.
Experiment [7] has as its target Torsin-1A (Homo sapiens) (UniProt O14656). As to the kind of experiment: TOR1A wild-type binding on microarray – cell lysate, small-molecule microarray, lysate, 635/667 nm, primary screen (AID 1149). The following applies: COS7 hTOR1A-WT lysate, 635 nm fluorescence, higher = more signal.
For experiment [8] the target is unchanged. As to the kind of experiment: torsin A mutant lysate binding on microarrays – cell lysate, small-molecule microarray, COS7 lysate, 635/667 nm fluorescence, primary screen (AID 1150).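 Note: score pools 667 nm emission and signal to noise measuring lysate protein binding.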 The following applies: COS7 hTOR1A mutant lysate, 635 nm fluorescence, higher = more signal.
Experiment [9] has as its system Sonic hedgehog protein (Shh). As to the kind of experiment: Sonic hedgehog microarray binding compounds – biochemical, small-molecule microarray, 635/667 nm fluorescence, primary screen (AID 1151).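 Note: Shh protein binding to compounds spotted on small-molecule microarray slides; score combines spot fluorescence intensity with signal-to-noise across triplicate slides.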 The following applies: 635 nm fluorescence, higher = more signal.
A short description of experiment [10]: optical density shifts of acrAB sulA E. coli – strain DRC41, OD650, 48 h, E. coli filamentation inducer project, primary screen (AID 1152).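 Note: E. coli MC1000 strain DRC41 lacking acrAB efflux pump and sulA.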 The settings on record: higher = more signal, called active from +8 up or from −8 down.
Experiment [11] is described as follows: probe aLefty1 binding on compound microarray – biochemical, small-molecule microarray, 635/667 nm fluorescence, primary screen (AID 1153).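 Note: score merges spot fluorescence with signal-to-noise ratio from the scanned slide images.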 The following applies: higher = more signal.
Experiment [12] can be described thus: plasmodial surface anion channel blockers, osmotic lysis – cell-based, P. falciparum Indochina, OD700, 1 h, primary screen (AID 1154). The following applies: P. falciparum Indochina infected RBC osmotic lysis, higher = more signal, called active from +8 up or from −8 down.
Experiment [13] is described as follows: plasmodial surface anion channel blockers, osmotic lysis – cell-based, P. falciparum Indochina, OD700, 2 h, primary screen (AID 1155).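 Note: lysis reports solute entry through the parasite surface anion channel PSAC.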 The settings on record: P. falciparum Indochina infected erythrocytes, higher = more signal, called active from +8 up or from −8 down.
A short description of experiment [14]: changes in parasitized red cell lysis, either direction – P. falciparum Indochina, OD700, 3 h, PSAC antagonist project, primary screen (AID 1156). The following applies: P. falciparum-infected erythrocytes, osmotic lysis, higher = more signal, called active from +8 up or from −8 down.
Experiment [15] is described as follows: plasmodial surface anion channel blockers, osmotic lysis – cell-based, P. falciparum Indochina, OD700, 18 h, primary screen (AID 1157). The settings on record: P. falciparum Indochina infected erythrocytes, osmotic lysis OD700, 18 h; higher = more signal, called active from +8 up or from −8 down.
Experiment [16] can be described thus: S6 kinase pathway phospho-S6 level changes – cell-based, A549, cytoblot, luminescence, serum-stimulated, primary screen (AID 1158).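 Note: serum-stimulated A549 lung adenocarcinoma cells; signal is phosphorylated S6 detected by cytoblot immunostaining with HRP secondary.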 The settings on record: 5 h, higher = more signal.
The target in experiment [17] is NADPH oxidase 2 (Homo sapiens) (UniProt P04839). As to the kind of experiment: compounds shifting NOX2 Amplex Red fluorescence – cell-based, HEK293-NOX2, PMA-stimulated, NOX inhibitor project, primary screen (AID 1159). Note: test concentration not given here. The following applies: 45 min, higher = more signal, called active from +8 up or from −8 down.
Chain of NADPH oxidase 2 (Homo sapiens) (P04839 whole entry, looked up): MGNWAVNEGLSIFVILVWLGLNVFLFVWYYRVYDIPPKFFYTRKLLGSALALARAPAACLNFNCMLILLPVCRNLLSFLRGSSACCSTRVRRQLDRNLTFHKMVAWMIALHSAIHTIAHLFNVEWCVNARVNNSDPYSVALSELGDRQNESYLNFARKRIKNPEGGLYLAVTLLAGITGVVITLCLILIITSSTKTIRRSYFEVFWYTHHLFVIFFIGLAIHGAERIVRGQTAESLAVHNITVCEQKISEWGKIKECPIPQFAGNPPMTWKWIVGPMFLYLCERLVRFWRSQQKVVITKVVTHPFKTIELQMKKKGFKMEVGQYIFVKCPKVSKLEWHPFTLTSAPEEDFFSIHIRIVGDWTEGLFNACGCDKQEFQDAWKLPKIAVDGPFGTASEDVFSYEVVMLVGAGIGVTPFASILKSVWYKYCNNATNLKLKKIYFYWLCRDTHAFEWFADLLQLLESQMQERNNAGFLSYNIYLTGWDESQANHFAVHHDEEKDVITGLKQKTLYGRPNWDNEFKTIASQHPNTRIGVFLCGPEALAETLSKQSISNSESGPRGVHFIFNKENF
Experiment [18] has as its target NADPH oxidase 4 (Homo sapiens) (UniProt Q9NPH5). As to the kind of experiment: compounds shifting NOX4 Amplex Red fluorescence – cell-based, HEK293-NOX4, tetracycline-induced, NOX inhibitor project, primary screen (AID 1160). The following applies: HEK293-NOX4, Amplex Red H2O2 fluorescence, 45 min; higher = more signal, called active from +8 up or from −8 down.
The target in experiment [19] is NADPH oxidase 5 (Homo sapiens) (UniProt Q96PH1). As to the kind of experiment: compounds shifting NOX5 Amplex Red fluorescence – cell-based, HEK293-NOX5, NOX inhibitor project, primary screen (AID 1161). The following applies: HEK293-NOX5, ionomycin, 45 min, higher = more signal.
Chain of NADPH oxidase 5 (Homo sapiens) (Q96PH1 whole entry, looked up): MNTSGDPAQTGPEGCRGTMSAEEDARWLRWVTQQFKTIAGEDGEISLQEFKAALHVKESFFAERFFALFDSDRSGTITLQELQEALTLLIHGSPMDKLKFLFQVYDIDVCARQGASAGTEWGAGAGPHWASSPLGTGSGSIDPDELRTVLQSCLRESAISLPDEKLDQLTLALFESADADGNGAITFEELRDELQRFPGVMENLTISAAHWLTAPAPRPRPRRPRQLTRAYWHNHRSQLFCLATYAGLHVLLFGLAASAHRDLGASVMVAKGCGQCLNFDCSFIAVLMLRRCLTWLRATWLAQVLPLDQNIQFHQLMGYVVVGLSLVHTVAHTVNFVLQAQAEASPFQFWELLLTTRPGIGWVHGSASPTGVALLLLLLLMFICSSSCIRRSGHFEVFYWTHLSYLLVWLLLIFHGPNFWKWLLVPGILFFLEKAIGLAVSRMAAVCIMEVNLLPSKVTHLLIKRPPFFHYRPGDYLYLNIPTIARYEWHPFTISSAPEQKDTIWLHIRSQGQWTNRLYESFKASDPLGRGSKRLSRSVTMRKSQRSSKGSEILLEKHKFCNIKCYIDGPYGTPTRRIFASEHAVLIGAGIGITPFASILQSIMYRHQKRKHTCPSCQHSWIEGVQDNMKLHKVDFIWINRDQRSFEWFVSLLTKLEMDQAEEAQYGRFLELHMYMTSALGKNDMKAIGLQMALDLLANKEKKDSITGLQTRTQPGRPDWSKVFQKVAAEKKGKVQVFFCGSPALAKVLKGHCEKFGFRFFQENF
A short description of experiment [20]: compound effects on lung adenocarcinoma cell viability – A549, calcein-AM fluorescence, 48 h, basal, profiling panel (AID 1162). Note: test concentration not given here. The settings on record: higher = more signal.

SMILES strings stand for the structures. The source made the active and inactive calls.

Chain of Streptavidin (Streptomyces avidinii) (P22629 whole entry, looked up): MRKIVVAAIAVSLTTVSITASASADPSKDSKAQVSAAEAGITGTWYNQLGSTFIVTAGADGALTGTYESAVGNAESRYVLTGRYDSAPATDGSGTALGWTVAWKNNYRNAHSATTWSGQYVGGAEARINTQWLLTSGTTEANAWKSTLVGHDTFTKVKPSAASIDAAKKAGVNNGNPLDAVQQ
Chain of Torsin-1A (Homo sapiens) (O14656 whole entry, looked up): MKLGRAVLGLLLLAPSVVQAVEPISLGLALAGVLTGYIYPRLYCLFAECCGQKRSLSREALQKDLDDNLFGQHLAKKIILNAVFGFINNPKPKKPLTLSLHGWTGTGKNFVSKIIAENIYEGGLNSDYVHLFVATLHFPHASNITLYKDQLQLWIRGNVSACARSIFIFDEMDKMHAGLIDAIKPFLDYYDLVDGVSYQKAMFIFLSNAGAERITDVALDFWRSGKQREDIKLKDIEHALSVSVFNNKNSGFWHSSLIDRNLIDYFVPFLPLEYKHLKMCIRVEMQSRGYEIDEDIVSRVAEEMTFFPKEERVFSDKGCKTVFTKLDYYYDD
Chain of NADPH oxidase 4 (Homo sapiens) (Q9NPH5 whole entry, looked up): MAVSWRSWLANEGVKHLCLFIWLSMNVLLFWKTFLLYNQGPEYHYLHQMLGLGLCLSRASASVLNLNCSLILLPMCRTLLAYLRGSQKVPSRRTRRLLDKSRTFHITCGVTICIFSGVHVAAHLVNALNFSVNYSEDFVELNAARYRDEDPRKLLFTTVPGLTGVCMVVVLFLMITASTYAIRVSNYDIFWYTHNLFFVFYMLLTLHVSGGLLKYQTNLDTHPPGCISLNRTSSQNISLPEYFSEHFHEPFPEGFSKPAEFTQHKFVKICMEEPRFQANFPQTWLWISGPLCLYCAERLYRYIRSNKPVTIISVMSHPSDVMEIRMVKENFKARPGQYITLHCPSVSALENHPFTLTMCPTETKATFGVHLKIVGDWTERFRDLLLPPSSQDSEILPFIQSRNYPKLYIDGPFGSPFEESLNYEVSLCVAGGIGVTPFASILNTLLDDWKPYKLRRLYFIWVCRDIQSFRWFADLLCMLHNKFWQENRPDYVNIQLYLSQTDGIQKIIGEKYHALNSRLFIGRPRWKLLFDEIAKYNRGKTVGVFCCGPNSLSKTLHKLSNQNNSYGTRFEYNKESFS

`CC1CC/C=C\[C@H]2OC34C=CCN(C(C)C)C(=O)[C@H]3N(C(CO)C(C)C)C(=O)[C@@H]4C2C(=O)O1` (stereo not given in full): the composite z-score in experiment [1] was -0.0784; in experiment [5], -1.28; in [6] it was -0.133; with Torsin-1A (Homo sapiens) [7] it was -0.87; with Torsin-1A (Homo sapiens) [8] it was -0.22; in experiment [9], -0.137. Moreover, the composite z-score in [11] was -0.225. In addition, the z-score in experiment [2] was 0.114 (inactive); in [3], -0.346 (inactive); in experiment [4], -0.791 (inactive); in [10] it was 2.16 (inactive); in [12], 1.3 (inactive); in experiment [13] it was -0.74 (inactive). Also, the z-score in experiment [14] is 0.604 (inactive); in experiment [15] it was -0.531 (inactive); in [16], 0.0551; in experiment [17], 1.49 (inactive); in [18] it was 0.743 (inactive); in experiment [19] it was 1.79. In [20], the z-score is 1.06.
Turning to `C=CCNC(=O)[C@@H]1[C@H]2C(=O)O[C@H](c3ccccc3)[C@H](c3ccccc3)N2[C@H](c2ccc(O)cc2)[C@@]12C(=O)Nc1ccccc12`, the composite z-score was 0.154 in experiment [1]; -0.171 in [5]; -0.218 in experiment [6]; -0.0795 with Torsin-1A (Homo sapiens) [7]; -0.264 with Torsin-1A (Homo sapiens) [8]; 1.05 in experiment [9]. The composite z-score in experiment [11] was -0.22. The z-score was -2.84 (inactive) in experiment [2]; -0.348 (inactive) in experiment [3]; -1.3 (inactive) in experiment [4]; 1.88 (inactive) in experiment [10]; 3.11 (inactive) in experiment [12]; 0.87 (inactive) in experiment [13]. In addition, the z-score in experiment [14] is 0.253 (inactive); in experiment [15] it was 0.983 (inactive); in [16], 0.686; in experiment [17] it was -0.00775 (inactive); in [18], -1.9 (inactive); in experiment [19], -1.37. Also, the z-score in experiment [20] was 0.106.
`C=CC[C@@]1(C(=O)NCc2ccccc2)N=C(c2ccc(OCCCO)cc2)O[C@@H]1c1ccccc1`: the composite z-score in experiment [1] is 0.102; in [5] it was 0.344; in [6], 0.0582; in the experiment with Torsin-1A (Homo sapiens) [7], 0.161; with Torsin-1A (Homo sapiens) [8], 0.551; in experiment [9], -0.435. This compound registered a composite z-score in [11] of 0.399. Besides, the z-score in experiment [2] was -4.6 (inactive); in [3] it was -0.16 (inactive); in experiment [4] it was -1.56 (inactive); in experiment [10], 2.48 (inactive); in experiment [12] it was 24.4 (active); in experiment [13], 11.3 (active). Moreover, the z-score is 2.34 (inactive) in [14]; 0.546 (inactive) in experiment [15]; 1.46 in experiment [16]; -0.189 (inactive) in experiment [17]; 0.956 (inactive) in experiment [18]; -1.14 in experiment [19]. For the same compound, in experiment [20], the z-score is -0.506.
`C#CCN1C(C(=O)OCC)OC[C@H]1c1ccccc1` (stereo not given in full): the composite z-score in [1] is 0.0718; in [5], -0.0517; in experiment [6], 0.195; in the experiment with Torsin-1A (Homo sapiens) [7] it was 3.34; with Torsin-1A (Homo sapiens) [8], 3.27; in [9], 0.789. For the same compound, in experiment [11], the composite z-score is -0.0061. In addition, the z-score in experiment [2] is -2.25 (inactive); in [3] it was 1.12 (inactive); in experiment [4], -0.678 (inactive); in experiment [10], 2.39 (inactive); in experiment [12], 0.0429 (inactive); in experiment [13], -1.18 (inactive). Moreover, the z-score is 0.696 (inactive) in experiment [14]; -2.37 (inactive) in [15]; 1.01 in experiment [16]; 0.413 (inactive) in [17]; 0.918 (inactive) in [18]; -0.727 in experiment [19]. For the same compound, the z-score in [20] was 0.208.
